AMA1-RON2 inh: inhibitors of Plasmodium falciparum AMA1-RON2 interaction. AlphaScreen AMA1-biotinylated RON2 peptide binding. Potency, µM (highest dose often 58.2 µM), actives largely listed as inhibitors. 360,000 tested, 0.2% active; note: nearly all actives have a fitted effect of over 45% in size
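AMA1 (3D7) with his tag at 25 nM final met compounds first, then biotinylated RON2 peptide at 25 nM; detection used donor plus acceptor beads, 10 µg/mL apiece, read by AlphaScreen after 30 min at room temperature.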
HCV inh: inhibitors of hepatitis C virus infection; AID 651820; Potency, µM (titrated, usually from 41.8 µM), actives largely listed as inhibitors; 340,000 tested, 3.4% active; Huh7.5.1 HCVcc-Cre infection, luciferase reporter, 44 h
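Seed cells (1,000/well) for 4 h; treat with compound and infect with HCVcc-Cre, moi about 0.5. Incubate 44 h, then detect luciferase activity.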
AmpC detergent: blocks E. coli AmpC beta-lactamase in detergent assay; P00811; AmpC hydrolysis of nitrocefin, absorbance 480 nm, 0.01% Triton; Potency, µM (highest dose often 114 µM), usual class: inhibitors; 370,000 tested, 0.041% active; note: nearly all actives have a fitted effect of over 25% in size
Target sequence (P00811 whole entry, looked up): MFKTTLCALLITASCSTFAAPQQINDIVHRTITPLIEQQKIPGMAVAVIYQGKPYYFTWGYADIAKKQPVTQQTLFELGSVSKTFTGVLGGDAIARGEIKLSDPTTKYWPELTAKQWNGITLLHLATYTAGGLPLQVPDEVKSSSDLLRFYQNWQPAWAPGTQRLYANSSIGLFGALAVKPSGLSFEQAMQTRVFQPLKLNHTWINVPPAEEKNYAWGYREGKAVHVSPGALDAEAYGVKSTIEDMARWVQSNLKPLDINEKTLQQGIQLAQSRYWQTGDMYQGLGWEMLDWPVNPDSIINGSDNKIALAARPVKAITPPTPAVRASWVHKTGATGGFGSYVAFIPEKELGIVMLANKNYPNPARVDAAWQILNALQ
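20 mM phosphate pH 7.0 + 0.01% (detergent screen) or 0.0001% Triton X-100; 5.3 nM AmpC reagent; cpd preinc 15 min RT; nitrocefin (800 uM stock) to start; A480 q20 s × 4 min; Activity was normalised to no-enzyme and no-compound control wells.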
Pf growth 48h: inhibits P. falciparum growth in the first generation, 48 h | P. falciparum luciferase growth in erythrocytes, 48 h | Potency, µM (doses to about 28.7 µM), hits mostly inhibitors | 310,000 tested, 5.9% active | AID 504832
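Luciferase-expressing parasites in RBCs, 2% Hct / 0.1% parasitemia final; RPMI 1640 + 0.5% Albumax; 37 C, 5% CO2, one generation; luminescence read-out, lower signal = inhibition.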
Pf growth 96h: inhibits malaria parasite growth, 96 h. Potency, µM (titrated, usually from 28.7 µM), actives largely listed as inhibitors. P. falciparum luciferase reporter growth, 96 h. AID 504834. 320,000 tested, 6.9% active
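Plates of compound plus infected erythrocytes (2% hematocrit, 0.05% parasitemia final) incubate 96 hours, 37 C, 5% CO2. Detection reagent added; reduced luminescence from the parasites' luciferase reporter flags inhibition.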
AmpC inh no detg: AmpC beta-lactamase inhibition without detergent; P00811; AmpC nitrocefin hydrolysis, absorbance 480 nm, 0.0001% Triton; Potency, µM (titrated, usually from 57.1 µM), most hits filed as inhibitors; 330,000 tested, 0.52% active; AID 485341; note: nearly all actives have a fitted effect of over 20% in size
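AmpC (5.3 nM in the dispensed reagent) in 20 mM phosphate pH 7.0 with 0.01% (detergent screen) or 0.0001% Triton X-100 was preincubated with compounds for 15 min at room temperature. Nitrocefin was then added from an 800 uM solution, and hydrolysis was followed at 480 nm.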
Of the large screens only hits and unclear results are named; the others gave an inactive call. A selection: hits, their analogues and other compounds. The true share with any hit is near 11%. Calls come from the whole dose curve; as a rule, active = well fitted curve in the direction sought with a large enough effect; inconclusive = small, poorly fitted or top-dose-only effect, or another doubt; inactive = no such curve, though single readings can be large; an effect the other way counts as inactive or inconclusive.

CCN(CC)c1nc(Oc2ccc(C(=O)NN)cc2)nc(Oc2ccc(C(=O)NN)cc2)n1	Pf growth 48h 9.28µM, Pf growth 96h 9.28µM
O=C(c1[nH]c2ccccc2c1Sc1ccc(Cl)cc1)N1CCCCC1	none (no result: AMA1-RON2 inh, HCV inh, Pf growth 48h, Pf growth 96h, AmpC inh no detg)
COc1ccc([N+](=O)[O-])cc1NC(=O)CC(c1ccccc1)c1ccccc1	none
O=S(=O)(c1cccc2ccccc12)N1CCN(c2ccc(Cl)c(Cl)c2)CC1	none (no result: AMA1-RON2 inh, HCV inh, Pf growth 48h, Pf growth 96h, AmpC inh no detg)
CC[n+]1c(/C=C/N(C)c2ccccc2)oc2ccc(F)cc21	HCV inh inconclusive, AmpC detergent inconclusive, Pf growth 48h 2.9µM, Pf growth 96h inconclusive
CCOC(=O)CNC(=O)Nc1cc(C(=O)NCc2ccccc2OC)ccc1N1CCCC1	none (no result: AMA1-RON2 inh, HCV inh, Pf growth 48h, Pf growth 96h, AmpC inh no detg)
CCc1ccccc1NC(=O)C1CCN(C(=O)N2CC(C)Oc3ccc(Cl)cc32)CC1 (stereo unspecified)	none (no result: AMA1-RON2 inh, HCV inh, Pf growth 48h, Pf growth 96h, AmpC inh no detg)
CC1CCN(CCOCCOc2ccc(Cl)cc2Br)CC1	HCV inh 22µM, Pf growth 48h inconclusive, Pf growth 96h 6.6µM
COc1ccc(-c2cc(C#N)nc(Cl)n2)cc1	HCV inh inconclusive
Cc1ccc(N(CC(C)C)S(=O)(=O)c2nnc(NC(=O)c3cccs3)s2)cc1	none (no result: AMA1-RON2 inh, HCV inh, Pf growth 48h, Pf growth 96h, AmpC inh no detg)
Cc1cccc(NC(=O)c2ccc([N+](=O)[O-])o2)n1	HCV inh inconclusive, Pf growth 48h inconclusive, Pf growth 96h 10.4µM
Cc1ccc(C(C(=O)NC2CCCC2)N(C(=O)c2csnn2)C2CCCC2)o1 (stereo unspecified)	AmpC detergent inconclusive, Pf growth 48h inconclusive
CC(/C=N/NC(=O)c1nnn(-c2nonc2N)c1CN1CCCCC1)=C\c1ccccc1	Pf growth 48h inconclusive, Pf growth 96h 9.3µM
Cc1ccc(CN(C(=O)c2csnn2)C(C(=O)NC2CCCC2)c2ccc(C)o2)cc1 (stereo unspecified)	Pf growth 48h 15µM
COc1ccc(-n2c(SCC(=O)Nc3nccs3)nc3c(c2=O)SC(C)C3)cc1 (stereo unspecified)	AmpC detergent inconclusive, Pf growth 48h 1.65µM, Pf growth 96h 1.04µM
CCc1cccc(C)c1NC(=O)Cn1ccn(Cc2ccc(Cl)cc2)c(=O)c1=O	none (no result: AMA1-RON2 inh, HCV inh, Pf growth 48h, Pf growth 96h, AmpC inh no detg)
Cc1cccc(NNC(=S)Nc2ccccc2)c1	none (no result: HCV inh, AmpC detergent, Pf growth 48h, Pf growth 96h, AmpC inh no detg)
COc1ccc(NC(=O)NCCCN2CCN(c3cc(C)ccc3C)CC2)cc1	HCV inh 10µM, AmpC detergent inconclusive, Pf growth 48h inconclusive
CC(C)CCNC(=O)CCc1nnc(Cc2c[nH]c3ccccc23)o1	Pf growth 96h inconclusive
Cc1ccc(NC(=O)CCN2CCN(CCO)CC2)cc1C	none (no result: AMA1-RON2 inh, HCV inh, Pf growth 48h, Pf growth 96h, AmpC inh no detg)
COc1ccc(-c2cc(C#N)nc(N3CCNCC3)n2)cc1	Pf growth 96h 2.6µM (no result: Pf growth 48h)
CCCCN(CC)CCCNC(=O)c1c(C)oc2ncnc(N3CCOCC3)c12	none (no result: AMA1-RON2 inh, HCV inh, Pf growth 48h, Pf growth 96h, AmpC inh no detg)
Oc1ccccc1-c1nc(NC2CCCC2)c2ccccc2n1	HCV inh inconclusive, Pf growth 48h inconclusive
COCCNC(=O)CSc1nc2cc3c(cc2c(=O)n1CCCCCC(=O)NCCc1ccc(OC)c(OC)c1)OCO3	none (no result: AMA1-RON2 inh, HCV inh, Pf growth 48h, Pf growth 96h, AmpC inh no detg)
Cc1nc(OCC(=O)c2ccc(Cl)cc2)c(C#N)c2c1COC(C)(C)C2	HCV inh inconclusive, Pf growth 96h 12µM (no result: Pf growth 48h)
CCC(=O)N1CCN(c2ccccc2NC(=O)Cc2ccc(Cl)cc2)CC1	AMA1-RON2 inh inconclusive, AmpC detergent inconclusive
COc1cccc(Oc2cn[nH]c2-c2ccc(OC)cc2O)c1	HCV inh 11.2µM, Pf growth 48h 8.28µM (no result: Pf growth 96h)
Cc1ccc(S(=O)(=O)c2nnn3c2nc(N2CCCC(C)C2)c2cc(Cl)ccc23)cc1C (stereo unspecified)	none (no result: AMA1-RON2 inh, HCV inh, Pf growth 48h, Pf growth 96h, AmpC inh no detg)
N#Cc1cc(-c2ccccc2)nc(Oc2ccccc2)n1	HCV inh 10µM
CCOc1ccc(C2c3c(-c4ccccc4O)n[nH]c3C(=O)N2Cc2cccnc2)cc1OC (stereo unspecified)	none (no result: AMA1-RON2 inh, HCV inh, Pf growth 48h, Pf growth 96h, AmpC inh no detg)
Cc1cccnc1NC(=O)c1ccc([N+](=O)[O-])o1	Pf growth 48h inconclusive, Pf growth 96h inconclusive
CC(C)c1ccc(Nc2cc(C(=O)NC3CCCCC3)c3ccccc3n2)cc1	none (no result: AMA1-RON2 inh, HCV inh, Pf growth 48h, Pf growth 96h, AmpC inh no detg)
CN1C2C=C3C(C#N)=C(N)C(C#N)(C#N)C(c4ccc(Br)cc4)C3C1CC2 (stereo unspecified)	AmpC detergent inconclusive, Pf growth 48h 9.3µM, Pf growth 96h 8.3µM
COc1cccc(C2=CC(c3ccccc3F)n3ncc(C(=O)Nc4ccc(F)cc4)c3N2)c1 (stereo unspecified)	none (no result: AMA1-RON2 inh, HCV inh, Pf growth 48h, Pf growth 96h, AmpC inh no detg)

Bioassay records: PubChem, National Center for Advancing Translational Sciences (NCATS)
